Laboratory results taken from PubChem BioAssay (EPA / NIEHS).
Where “and” joins values, the source holds several entries; their conditions need not be identical. Equal values may be shown once. Calls of active or inactive are those of the source. Rule for the calls: active = hit-call score of the fitted dose curve at least 0.9, where 1 is the maximum; inactive = score below 0.9.

Assay: CCTE_Shafer_MEA_dev_spike_duration_mean: CCTE's Neural Network Formation Assay for Mean Spike Duration, Shafer Lab (AID 2284051);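 for AC50: potency for a decrease in mean network spike duration versus DMSO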
Method: CCTE_Shafer_MEA_dev assay is conducted using Axion Biosystems 48 well microelectrode array (MEA) plates and Maestro recording system. Each well of the MEA plate contains a grid of 16 microelectrodes embedded in the culture surface. Electrically active cells, such as neurons, can be cultured over the electrodes, and electrical activity in these cells can be recorded extracellularly. The spontaneous firing of neurons is captured from each electrode on a microsecond timescale providing both temporally and spatially precise data. […] The CCTE_Shafer_MEA_dev assay uses primary cultures of rat cortical neurons. Recordings are made on days post-plating 5, 7, 9 and 12. As these cultures mature over time, neural networks develop functional activity and form cohesive networks in which electrical activity can be highly coordinated. CCTE_Shafer_MEA_dev_spike_duration_mean is 1 of 19 assay components of the CCTE_Shafer_MEA_dev assay. It measures the average duration of network spikes (temporally-clustered groups of action potential firing across multiple electrodes) during a recording in a microelectrode array (MEA) using Axion Biosystems Maestro 768 channel amplifier with the AxIS adaptive spike detector. To collapse across multiple recordings made on days post-plating 5, 7, 9 and 12, the trapezoidal area-under-the-curve of the component is calculated.Data from the assay component CCTE_Shafer_MEA_dev_spike_duration_mean was analyzed into 1 assay endpoint. This assay endpoint, CCTE_Shafer_MEA_dev_spike_duration_mean, was analyzed in the negative analysis fitting direction relative to DMSO as the negative control and baseline of activity. Using a type of functional reporter, gain or loss-of-signal activity can be used to understand electrical activity.
On the day prior to culture, each well was coated thoroughly with 150 uL of 0.05% polyethyleneimine (PEI, Sigma Cat P3143) in 50 mM HEPES (Sigma Cat H7523) at a pH of 8. The plate was incubated at 37C for one hour. PEI was rinsed out with 500 uL of sterile water three times. Plates were stored at 4C until the day of culture. This culture was plated at a seeding density of 1.5 x 10^5 cells/well on a 48-well MEA plate, prepared as described above. Cells were administered via a 25 uL media/laminin ([…]; Sigma Cat L2020-1MG) drop directly onto the microelectrode array, as adding the cells with the laminin results in better attachment than pre-coating with laminin. After 2 hours, an additional 475 uL of cortical media was added and the cells returned to the incubator. Exposure starts at day 0 of plating and is continued over twelve days of network development until the experiment is terminated. Cells are fed with fresh medium on DIV 5 and 9, following the recordings on those days. The entire volume of media in the well is exchanged and any vehicle or compound treatment is renewed. Complete details are found in OP-NHEERL/ISTD/SBB/TJS/2015-03-r0 (available on request, email shafer.tim@epa.gov). Measurement of the electrical activity is non-invasive, and recordings can be made from the same plate over multiple different days of the culture. In cortical neurons, this allows for the measurement of extracellular action potentials over the period during which networks form in the MEA plate.

Row | SMILES | AC50 | outcome
1 | C[C@@H]1CCO[C@H]2Cn3cc(C(=O)NCc4ccc(F)cc4F)c(=O)c(O)c3C(=O)N12 | 0.901 µM (active) | –
2 | C[C@@H]1CC[C@@H](C(C)(C)O)[C@H](O)C1 | – | inactive
3 | CC(C)O | 14.3 µM (active) | –
4 | CCc1ccccc1 | – | inactive
5 | c1ccc2c(c1)ccc1c3ccccc3ccc21 | – | inactive
6 | CN(C)CCCn1cc(C2=C(c3c[nH]c4ccccc34)C(=O)NC2=O)c2ccccc21 | 6.41 µM (active) and 5 µM (active) and 3.28 µM (active) | –
7 | [O]=[V]([OH])([OH])[OH] | 15 µM (active) | –
8 | O=C1CC2(CCCC2)CC(=O)N1CCCCN1CCN(c2ncccn2)CC1 | 15 µM (active) | –
9 | F | – | inactive
10 | CC(C)c1nn(C(=O)NC(C)(C)C)c(=O)n1N | – | inactive
11 | Cc1[nH]n(C)c(=O)c1C(=O)c1ccc(C(F)(F)F)cc1S(C)(=O)=O | – | inactive
12 | CCCCCC=C(C)C(CC)CCO (stereo not drawn) | – | inactive
13 | BrC1CC(Br)CC(Br)CC(Br)CC(Br)CC(Br)C1 (stereo not drawn) | 3.57 µM (active) | –
14 | CC(=O)N[C@@H](CC(=O)O)C(=O)O | – | inactive
15 | Brc1cc(Br)c(Oc2cc(Br)c(Br)cc2Br)cc1Br | – | inactive
16 | CC(CNC(=S)[S-])NC(=S)[S-].[Zn+2] (stereo not drawn) | 8.64 µM (active) | –
17 | CCCCCC(C)(CC)C(=O)NC (stereo not drawn) | 9.92 µM (active) | –
18 | c1cc2c3c(c1)ccc1cccc(c13)C2 | – | inactive
